Source: PubChem (National Center for Advancing Translational Sciences (NCATS))
HP1b binding inh – inhibitors of HP1-beta chromodomain binding to methylated histone tails; 0.56% of 390,000 active; Potency, µM (highest dose often 114 µM), without a hit: at the highest dose activity change, negative = inhibition, actives largely listed as inhibitors; P83916; AID 540317; AlphaScreen HP1-beta / biotin-H3K9me3 peptide binding; note: nearly all actives have a fitted effect of over 70% in size
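AlphaScreen: HP1-beta (50 nM) preformed 30 min with biotin-H3(1-18)K9me3 peptide (50 nM) in PBS pH 7.4, 0.01% Tween-20. Compound added for 30 min at RT, then streptavidin donor/nickel chelate acceptor beads (10 ug/mL) for 30 min.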
G9a inh – G9a (human) methyltransferase inhibition; Q96KQ7; G9a H3K9 monomethylation, AlphaScreen, 2 h; Potency, µM (series often up to 102 µM), inactives show at the highest dose activity, negative = inhibition, hits mostly inhibitors; 8.8% of 350,000 active; note: % is set by controls: 0 for no effect and ±100 for the full control effect; nearly all actives have a fitted effect of over 75% in size
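G9a (20 nM) was preincubated 15 min with compound, then reacted 2 h at room temperature with 500 nM biotin-H3K9 peptide and 20 µM SAM. Monomethyl-H3K9 detected by AlphaScreen using anti-H3K9me1 antibody.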
JMJD2A Tudor – inhibitors of human JMJD2A Tudor domain. 4.4% of 390,000 active. AlphaScreen JMJD2A-Tudor / H3K4me3 peptide binding. AID 504339. O75164. Potency, µM (series often up to 114 µM), inactives show at the highest dose activity change, negative = inhibition, most hits filed as inhibitors; note: % is set by controls: 0 for no effect and ±100 for the full control effect; nearly all actives have a fitted effect of over 50% in size
BAZ2B inh – blocks human BAZ2B | Potency, µM (titrated, usually from 114 µM), for the others: top-dose activity change, negative = inhibition, most hits filed as inhibitors | 4.4% of 360,000 active | AlphaScreen BAZ2B-H3K14Ac peptide displacement | AID 504333 | Q9UIF8; note: % is set by controls: 0 for no effect and ±100 for the full control effect; nearly all actives have a fitted effect of over 60% in size
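In this displacement format the biotinylated H3(5-23) peptide acetylated at Lys14 serves as ligand at 50 nM, with BAZ2B at 50 nM in PBS pH 7.4 containing 0.01% Tween-20. Donor and acceptor beads are 10 ug/mL final.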
L3MBTL1 inh – blocks human L3MBTL1; 0.66% of 230,000 active; Potency, µM (top dose mostly 57.1 µM), for the others: top-dose activity, negative = inhibition, most hits filed as inhibitors; AlphaScreen L3MBTL1–H3K9me1 peptide binding; note: % is set by controls: 0 for no effect and ±100 for the full control effect; nearly all actives have a fitted effect of over 60% in size
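Read-out is AlphaScreen signal from streptavidin donor and nickel chelate acceptor beads (10 ug/mL final each) bridging L3MBTL1 (50 nM) and biotinylated K9-monomethylated H3(1-15) peptide (75 nM), after 30 min compound exposure at room temperature.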
Sfp PPTase inh – Sfp phosphopantetheinyl transferase inhibition; Biochemical Sfp PPTase activity, qHTS; Q9F4F7; Potency, µM, for inactives: largest response in the series, negative = inhibition, usual class: inhibitors; 3.5% of 310,000 active;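 note: the enzyme is Sfp with the accession as filed and its product quenches rhodamine fluorescence; 0% = enzyme reaction without inhibitor and -100% = no enzyme wells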
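Sfp 15 nM + cpd, 15 min RT; start w/ rhodamine-CoA 5 uM, BHQ-2-YbbR 12.5 uM (final); 50 mM Hepes pH 7.6, 10 mM MgCl2, 0.01% NP-40, 0.01% BSA; read 525/598 nm at 0 and 30 min.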
Numbers without * were called inactive; [ ] = remark or other dose. The list is not random: actives were taken first. Their share in the collection is about 12%. Calls come from the whole dose curve; as a rule, active = well fitted curve in the direction sought with a large enough effect; inconclusive = small, poorly fitted or top-dose-only effect, or another doubt; inactive = no such curve, though single readings can be large; an effect the other way counts as inactive or inconclusive. Potency is the fitted concentration of half-maximal effect.

`CC(N)Cc1c[nH]c2ccc(Cl)cc12` (configuration not stated) gave HP1b binding inh 28% and JMJD2A Tudor -10%.
`O=C(CCS(=O)NCc1ccccc1)NCc1ccccc1` (configuration not stated) gave G9a inh 18µM*, BAZ2B inh -6%, L3MBTL1 inh -3% and Sfp PPTase inh 89µM*.
`CC(C)c1ccc(N2C(=O)NC(=O)/C(=C\c3cnc(-c4ccccc4)nc3)C2=O)cc1` gave HP1b binding inh inconclusive, G9a inh inconclusive, JMJD2A Tudor -12%[11.4 µM], BAZ2B inh -29%, L3MBTL1 inh -3% and Sfp PPTase inh 45µM*.
For O=C1NC(=O)C2(Cc3ccccc3N3CCCC32)C(=O)N1Cc1ccccc1 (configuration not stated) the results were HP1b binding inh 33%, G9a inh 35µM*, JMJD2A Tudor -29%, BAZ2B inh 1%, L3MBTL1 inh -9% and Sfp PPTase inh 56µM*.
COc1cccc(-n2c(/C=C/c3ccc(O)c(O)c3)nc3ccccc3c2=O)c1 was read as HP1b binding inh -17%, G9a inh 45µM*, JMJD2A Tudor inconclusive, BAZ2B inh inconclusive, L3MBTL1 inh -7% and Sfp PPTase inh -10%.
C=CCN1C(=O)NC(=O)/C(=C\c2ccc(-c3ccccc3[N+](=O)[O-])o2)C1=O was read as HP1b binding inh 5%, G9a inh 22µM*, JMJD2A Tudor inconclusive, BAZ2B inh 79µM*, L3MBTL1 inh -6% and Sfp PPTase inh 25µM*.
C=CC[C@]1(O)CCC2C3CCC4=CCCCC4C3CCC21C (some centres not stated) was read as G9a inh 36%[59 µM] and Sfp PPTase inh -9%.
O=C(NCNC(=O)N[C@H]1C(=O)NC(=O)N1CO)N[C@H]1C(=O)NC(=O)N1CO was read as G9a inh 31%[21.5 µM] and Sfp PPTase inh 12%.
`N#Cc1ccc(NC(=O)CN2CCN(C(=O)c3cccs3)CC2)cc1Cl` gave HP1b binding inh 29%, G9a inh 40µM*, JMJD2A Tudor -9%, BAZ2B inh -7% and L3MBTL1 inh 31%.
`Cc1cccnc1NC1=NCC(C)S1` (configuration not stated) gave HP1b binding inh 40%, G9a inh 4µM*, JMJD2A Tudor -14%[11.4 µM], BAZ2B inh 0%, L3MBTL1 inh 6% and Sfp PPTase inh 16%.
For O=C1Nc2ccccc2C2(CCN(CCc3ccc(C(F)(F)F)cc3)CC2)O1 the results were Sfp PPTase inh -13%.
For CCOc1cc(/C=C2/C(=O)NC(=O)N(c3ccc(CC)cc3)C2=O)ccc1OC(=O)c1cccs1 the results were HP1b binding inh 13%, G9a inh 29%[0.501 µM], JMJD2A Tudor 79µM*, BAZ2B inh 50µM*, L3MBTL1 inh -3% and Sfp PPTase inh 79µM*.
For C=C1[C@@H](O)C2C=CC[C@H](C)C(=O)[C@@](C)(O)C=C[C@@H](OC(C)=O)[C@@]23C(=O)N[C@H](Cc2ccccc2)[C@@H]3[C@@H]1C (some centres not stated) the results were Sfp PPTase inh -14%.
Nc1c(C(=O)NCc2ccco2)c2nc3ccccc3nc2n1Cc1ccccc1 was read as HP1b binding inh 77%, G9a inh inconclusive, JMJD2A Tudor 24%, BAZ2B inh 8%, L3MBTL1 inh 31% and Sfp PPTase inh 45µM*.
CCN(CC)c1ccc(CC2C(=O)N(C)C(=O)N(C)C2=O)cc1 was read as HP1b binding inh inconclusive, G9a inh 13µM*, JMJD2A Tudor 45µM*, BAZ2B inh 45µM*, L3MBTL1 inh inconclusive and Sfp PPTase inh inconclusive.
CCCCC/C=C\C/C=C\C/C=C\CCCCC(=O)NCCO was read as Sfp PPTase inh 2%.
